# Compound activity from PubChem.
# An excerpt weighted towards active compounds, which were near 15% of everything screened.
# ALOX12 inh = ALOX12 (human) lipoxygenase inhibition | P18054 | purified 12hLO, xylenol orange hydroperoxide absorbance | Potency, µM (series often up to 108 µM), for inactives: top-dose activity change, negative = inhibition, most hits filed as inhibitors | 580,000 compounds, 1.1% hits | AID 1671190
# Target sequence (P18054 whole entry, looked up): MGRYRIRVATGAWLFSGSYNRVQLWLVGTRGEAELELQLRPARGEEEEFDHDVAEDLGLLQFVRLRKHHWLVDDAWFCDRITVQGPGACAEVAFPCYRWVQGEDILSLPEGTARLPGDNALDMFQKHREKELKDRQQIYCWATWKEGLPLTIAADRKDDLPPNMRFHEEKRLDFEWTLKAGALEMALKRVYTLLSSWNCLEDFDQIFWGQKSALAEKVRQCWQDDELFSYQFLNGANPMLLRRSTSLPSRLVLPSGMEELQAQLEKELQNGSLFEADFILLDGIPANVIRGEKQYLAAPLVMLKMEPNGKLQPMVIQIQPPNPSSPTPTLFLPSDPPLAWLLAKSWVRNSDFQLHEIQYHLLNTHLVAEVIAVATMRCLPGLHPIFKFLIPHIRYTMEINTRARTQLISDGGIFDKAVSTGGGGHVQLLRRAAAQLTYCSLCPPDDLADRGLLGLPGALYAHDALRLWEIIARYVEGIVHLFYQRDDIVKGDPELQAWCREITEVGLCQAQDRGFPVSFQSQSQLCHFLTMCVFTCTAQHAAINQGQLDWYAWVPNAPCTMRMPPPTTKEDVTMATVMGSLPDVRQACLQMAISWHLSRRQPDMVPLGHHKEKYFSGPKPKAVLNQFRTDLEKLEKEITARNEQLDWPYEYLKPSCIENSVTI
#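 Purified human 12hLO (150 nM final) in 25 mM Hepes, 0.01% Triton X-100, pH 7.0 was preincubated 15 min at room temperature with compound. Then 40 uM arachidonic acid was added, 30 min. Hydroperoxide was read by Fe-XO absorbance ratio 573/405 nm.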
# VP16 counter = Gal4-VP16 reporter inhibition counter-screen; Drosophila S2 Gal4-VP16 UAS-luciferase, luminescence, 20 h; Potency, µM (doses to about 53.6 µM), for the others: at the top dose activity, negative = inhibition, hits mostly inhibitors; 310,000 compounds, 3.5% hits;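 further: Gal4-VP16 expression switched on by copper sulfate through the metallothionein promoter; nearly all actives have a fitted effect of over 50% in size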
# ELG1 repair inh = ELG1-dependent DNA repair inhibition. HEK293T ELG1-luciferase reporter, luminescence, 16 h; DNA damage induced by 5-fluorouridine. Potency, µM (series often up to 46.1 µM), for the others: at the top dose activity change, negative = inhibition, hits mostly inhibitors. 330,000 compounds, 2.3% hits. AID 504467; further: nearly all actives have a fitted effect of over 55% in size
#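 Step one: seed 2,000 cells per well. Step two: pin-transfer compound or DMSO alongside 5-fluorouridine. Step three: incubate 16 hr, 37 °C, 5% CO2. Step four: add ONE-Glo, wait 30 min, read luminescence.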
# DT40 TDP1 CPT = growth inhibition of DT40 Tdp1-/-;hTDP1 cells with camptothecin (screen for TDP1 inhibitors). chicken DT40 Tdp1-/-;hTDP1 cells + 20 nM CPT, ATP luminescence, 48 h. AID 686979. 420,000 compounds, 12% hits. Potency, µM (top dose mostly 46.2 µM), for the others: at the top dose activity change, negative = growth inhibition, hits mostly inhibitors; further: nearly all actives have a fitted effect of over 55% in size
#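 Chicken DT40 Tdp1-/- cells complemented with human TDP1, 400 cells/well, exposed to compounds plus 20 nM camptothecin for at least 48 h at 37 C; viability read as ATP content by CellTiter-Glo luminescence.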
# TDP1 cell noCPT = qHTS for Inhibitors of human tyrosyl-DNA phosphodiesterase 1 (TDP1): qHTS in cells in absence of CPT; DT40 Tdp1-/- hTDP1 cells, no CPT, ATP luminescence, 48 h; Potency, µM (highest dose often 46.2 µM), for the others: top-dose activity change, negative = growth inhibition, hits mostly inhibitors; 420,000 compounds, 15% hits; AID 686978, 2013; further: nearly all actives have a fitted effect of over 55% in size
#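 No-CPT arm: Tdp1-/-;hTDP1 DT40 cells (400/well) plus compounds, incubated ≥48 hr at 37 °C. Readout CellTiter-Glo luminescence.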
# RORg inh = inhibitors of mouse ROR gamma transcriptional activity | 310,000 compounds, 5.4% hits | Drosophila S2 Gal4-RORgamma UAS-luciferase reporter, 20 h | Potency, µM (titrated, usually from 53.6 µM), for inactives: top-dose activity change, negative = inhibition, usual class: inhibitors; further: nearly all actives have a fitted effect of over 60% in size
#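 Stable Schneider cell line, Gal4 DNA-binding domain fused to ROR gamma, UAS-luciferase. Cmpd 1 hr RT → CuSO4 700 uM final → 20 hr RT → luciferase reagent 10 min → luminescence.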
# * marks the source's active call; other numbers are inactive results; ? = inconclusive; / = not tested or not shown; ! = not active in a repeat; [ ] = remark or other dose. The call rests on the fitted dose curve; in most records, active means well fitted curve in the direction sought with a large enough effect; inconclusive means small, poorly fitted or top-dose-only effect, or another doubt; inactive means no such curve, though single readings can be large; an effect the other way counts as inactive or inconclusive. On the % scale 0 is the no-effect control and ±100 the full control effect; potency means the concentration at half of the fitted maximal effect.
SMILES,ALOX12 inh,VP16 counter,ELG1 repair inh,DT40 TDP1 CPT,TDP1 cell noCPT,RORg inh
O=C(O)c1cc(-c2ccc(/C=C3\NC(=O)N(c4ccccc4)C3=O)o2)ccc1Cl,?,-8%,27%,?,4.1µM*,1%
CCCCNc1nc(=S)n(-c2ccccc2)c(C)c1C(C)=O,?,2%,13%,16µM*,23µM*,-41%
CC(=O)N1CCN(C(=O)c2ccc3nc(C)c(C)nc3c2)CC1,-20%,/,/,/,/,/
CCc1ccc(NC(=S)Nn2cnnc2)cc1,?,0%,?,13%,3%,1.1µM*
COc1ccc(C(=O)Nc2ccc3oc(=O)ccc3c2)cc1,-12%,/,/,/,/,/
COc1ccc(N2CC(O)=C(c3nc(-c4ccc(Br)cc4)cs3)C2=N)cc1,0%,5%,9%,?,?,4%
O=C(OCc1ccccc1)c1cccc(-c2nnc(-c3ccccc3)o2)c1,7%,?,?,?,-16%,-21%
Cc1ccc(NC(=O)c2oc3ccc(S(=O)(=O)N4CCC5(CC4)OCCO5)cc3c2C)cc1C,-5%,-9%,6.5µM*,8.2µM*!,?,34%
Cc1cccc(N(Cc2ccccc2)C(=O)c2ccc(S(C)(=O)=O)cc2)c1,?,29%,-1%,16µM*,?,?
Cc1ccc2c(c1)C(=O)N1[C@H]3c4cc(Cl)ccc4OC[C@@H]3[C@H](c3ccccc3)[C@]1(C)C(=O)N2,-2%,/,-17%,?,16µM*,/
Cc1ccc(C(=O)Nc2cc3c(cc2SCc2ccco2)n(C)c(=O)n3C)cc1,7.9µM*,/,/,/,/,/
Cc1ccc(NC(=O)CSc2nnc3n(CC(C)C)c(=O)c4ccccc4n23)c(C)c1,0%,/,/,/,/,/
Cc1nc2cc(NC(=O)c3ccccc3Cl)ccc2o1,-1%,/,/,/,/,/
O=C(NC(=S)Nc1ccc(F)cc1)C1CCCCC1,224%,10µM*,?,-9%,6%,8.9µM*
CCc1nc2ccccc2n1Cc1ccc(F)cc1,-1%,13%,8%,?,-13%,?
Cc1cc(C(=O)Nc2ccccn2)cs1,19%,?,?,-5%,?,11µM*
Clc1ccc(-c2csc(NC3CC3)n2)cc1,8.9µM*,/,/,/,/,/
Oc1ccc(Nc2nc3ccccc3nc2Nc2ccc(O)cc2)cc1,/,?,?,1.6µM*,2.3µM*,16µM*
CCc1nc2c(OCc3ccccc3C)cccn2c1N(C)C(=O)c1ccco1,-20%,/,/,?,?,/
COc1ccc(N2C(=O)CSC23CCC(C(C)(C)C)CC3)cc1 (stereo not drawn),7%,-6%,-4%,?,18µM*,10%
COc1ccc(CNC(=O)C2=C(c3ccccc3)c3cc(Cl)ccc3S(=O)(=O)N2C)cc1,-1%,/,/,/,/,/
CCCCCn1nc(C(=O)Nc2ccn(C)n2)c2ccccc2c1=O,15%,/,/,/,/,/
CC1(C(=O)NCc2ccco2)Cc2c(-c3ccc(C(N)=O)cc3)ccnc2O1 (stereo not drawn),1%,/,/,4.1µM*,3.7µM*,/
Cc1nnc(N/N=C/c2cc(C)n(-c3ccc(F)cc3)c2C)n1N,-5%,?,26%,13µM*,16µM*,11µM*
CC(=O)Nc1ccc(S(=O)(=O)Oc2cccc(N3C(=O)C4CC=CCC4C3=O)c2)cc1 (stereo not drawn),-26%,5%,23µM*,?,21µM*,15%
SMILES,ALOX12 inh,VP16 counter,ELG1 repair inh,DT40 TDP1 CPT,TDP1 cell noCPT,RORg inh
Cc1ccc(O)c(/C=N/NC(=O)c2[nH]ncc2Br)c1,-8%,1.3µM*,?,-9%,15µM*,1.3µM*
CN(Cc1cnccn1)Cc1nc(Cc2ccccc2Cl)no1,8%,3%,6%,-8%,-8%,14%
COc1ccc(N(C(C)C(=O)Nc2ccccc2Sc2ccccc2)S(C)(=O)=O)cc1 (stereo not drawn),-25%,/,/,/,/,/
CCOC(=O)c1cnc2ccc(OCC)cc2c1NCCN1CCOCC1,14%,-2%,20%,?,21µM*,12%
CN(C)c1ccc(N2C(=O)CC(Sc3ccccc3C(=O)O)C2=O)cc1 (stereo not drawn),-16%,16µM*,13%,13µM*,?,?
COC[C@@H]1CN(c2ncccn2)C[C@H]1C(=O)NCc1ccccn1,90%,/,/,/,/,/
CCOP(=O)(c1ccccc1)c1nc(-c2ccccc2Cl)oc1N1CCCCC1 (stereo not drawn),8%,?,?,?,?,?
CN(C)c1ccc(-c2cncnc2Nc2ccc(F)cc2)cc1,?,?,/,?,?,-16%
Cc1ccc(C)c(Oc2nc(-c3ccncc3)nc3ccccc23)c1,-6%,/,/,/,/,/
Cc1noc(C)c1CN(C(=S)NC1CC2CCC1C2)c1ccccc1 (stereo not drawn),3%,-10%,?,?,23µM*,5%
O=C(c1ccc(Cn2ccn3nc4c(c3c2=O)CCCC4)cc1)N1CCN(c2ccccn2)CC1,45%,/,/,/,/,/
Cc1ccc(CCNC(=O)c2ccc(NC(=O)N3CC(C)Sc4ccccc43)cc2)cc1 (stereo not drawn),-2%,/,/,?,?,/
COc1ccc2ccc3c(c2c1)N=C[C@]1(O3)N(C)c2ccccc2C1(C)C,?,?,-2%,18µM*,10µM*,13µM*
Cc1cccc(-n2ncc3c(NC(C)C)ncnc32)c1,-6%,?,?,?,?,?
O=C(CCCN1C(=O)/C(=C/c2ccccc2Cl)SC1=S)NNC(=O)c1ccc(Cl)cc1Cl,2%,4.5µM*,-19%,?,-9%,0.22µM*
O=C(C1CC1)N1CCc2cc(Br)cc(S(=O)(=O)Nc3ccc(C(F)(F)F)cc3)c21,-58%,/,/,18µM*,16µM*,/
CCCN(CC1CCOC1)C(=O)NC(C)C (stereo not drawn),8%,/,/,/,/,/
